The text below walks through data of PubChem BioAssay.

Test [1] deals with Plasmodium falciparum Sir2 (PF13_0152, Sir2A). Nature of the test: Plasmodium falciparum Sir2A binding compounds – biochemical, small-molecule microarray, 635 nm fluorescence, primary screen (AID 1098).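 Also: score merges spot fluorescence intensity with its signal-to-noise ratio.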 The settings on record: fluorescence 635 nm, higher = more signal.
A short description of test [2]: probe aDKK1 binding to arrayed compounds – biochemical, biotinylated probe, 635/667 nm fluorescence, primary screen (AID 1099).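 Also: score merges 667nm spot fluorescence with signal to noise across triplicate slides.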 The conditions noted are these: small-molecule microarray, higher = more signal.
Test [3] can be described thus: probe aCHRDL2 binding to arrayed compounds – biochemical, biotinylated probe, 635/667 nm fluorescence, primary screen (AID 1100). The conditions noted are these: small-molecule microarray, higher = more signal.
Test [4] in a line: change in splice reporter luminescence, either direction, cell-based, HEK293, spliceosome inhibition project, primary screen (AID 1101).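 Also: HEK293 cells carrying a splicing-competent luciferase reporter gene; test concentration not given here.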 The settings on record: HEK293 splicing luciferase reporter, 24 h, higher = more signal, called active from +8 up or from −8 down. A general note: Reporter assays use an easily measured gene product as a stand-in for the process of interest.
In test [5] the target is Fibroblast growth factor 10 (Homo sapiens) (UniProt O15520). Nature of the test: compounds binding fibroblast growth factor 10 – biochemical, small-molecule microarray, 635 nm fluorescence, primary screen (AID 1102). The conditions noted are these: FGF10 binding, fluorescence 635 nm, higher = more signal.
Test [6] deals with glycogen synthase kinase-3 (GSK3A per assay name; protocol says GSK3B). The experiment in a line: compounds binding glycogen synthase kinase-3 – biochemical, small-molecule microarray, 635 nm fluorescence, GSK3A, primary screen (AID 1103). Also: the record names both GSK3A and GSK3B. The settings on record: fluorescence 635 nm, higher = more signal.
Test [7] addresses Epidermal growth factor receptor (Homo sapiens) (UniProt P00533). Nature of the test: compounds binding epidermal growth factor receptor – biochemical, small-molecule microarray, 635 nm fluorescence, primary screen (AID 1104).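 Also: score merges 667 nm emission intensity with spot signal to noise over triplicate slides.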 The settings on record: EGFR binding, higher = more signal.
Test [8] deals with Follistatin-related protein 3 (Homo sapiens) (UniProt O95633). The experiment in a line: compounds binding follistatin-related protein 3 – biochemical, small-molecule microarray, 635 nm fluorescence, primary screen (AID 1105).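 Also: score merges emission near 667 nm and signal to noise per printed spot across three slides.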 The conditions noted are these: FSTL3 binding, higher = more signal.
Test [9] addresses Dickkopf-related protein 1 (Homo sapiens) (UniProt O94907). Nature of the test: small molecules binding DKK1 protein – biochemical, small-molecule microarray, 635 nm fluorescence scan, primary screen (AID 1106).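 Also: score merges emission near 667 nm with signal to noise over three replicate slides.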 The conditions noted are these: higher = more signal.
For test [10], the system named is Inhibin beta A chain (activin A). Nature of the test: small molecules binding activin A – biochemical, small-molecule microarray, 635 nm fluorescence scan, primary screen (AID 1107).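 Also: mouse activin A protein probed at 4.33 µg/mL on printed slides; score merges bound-protein fluorescence near 667 nm with spot signal-to-noise.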 The settings on record: INHBA, higher = more signal.
Test [11] deals with Human papillomavirus type 1a protein E7 (residues 44-93). Nature of the test: small molecules binding HPV E7 44-93 – biochemical, small-molecule microarray, residues 44-93, 635 nm fluorescence, primary screen (AID 1108).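 Also: E7 fragment applied at 1 µg/mL in TBST for 1 h at 4 C; score combines spot fluorescence with its signal to noise ratio.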 The conditions noted are these: fluorescence 635 nm, higher = more signal.
Test [12] can be described thus: hepatitis C replication reporter changes, two-sided – Huh7 cells, luciferase reporter, HCV replication inhibitor project, primary screen (AID 1109).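 Also: huh7 hepatoma cells harbouring a luciferase neomycin HCV replicon reporter; luciferase luminescence as measure of HCV replicon replication; test concentration not given here.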 The conditions noted are these: Huh7 HCV replicon luciferase reporter, 48 h; higher = more signal.
Test [13] deals with Left-right determination factor 2 (Homo sapiens) (UniProt O00292). Nature of the test: small molecules binding LEFTY2 protein – biochemical, small-molecule microarray, 635 nm fluorescence scan, primary screen (AID 1110). The conditions noted are these: higher = more signal.
Test [14] addresses Calmodulin-1 (Homo sapiens) (UniProt P0DP23). Nature of the test: small molecules binding calmodulin-1 with EGTA – biochemical, small-molecule microarray, Cy5-labelled CALM1, profiling panel (AID 1111).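 Also: labelled calmodulin applied in Tris saline Tween buffer holding calcium plus EGTA and DTT.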 The conditions noted are these: Cy5-CALM1 binding fluorescence, higher = more signal.
The target is the same in test [15]. The experiment in a line: small molecules binding Ca-loaded calmodulin-1 – biochemical, small-molecule microarray, Cy5-labelled CALM1, plus calcium, artefact control for SMM control-protein annotation, profiling panel (AID 1112).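 Also: score merges spot fluorescence with signal to noise from triplicate slides.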 The conditions noted are these: Cy5-CALM1 binding fluorescence, higher = more signal.
A short description of test [16]: probe aWnt5a binding to arrayed compounds – biochemical, biotinylated probe, 635/667 nm fluorescence, primary screen (AID 1113).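 Also: score merges 667 nm fluorescence intensity with signal-to-noise per printed feature.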 The conditions noted are these: small-molecule microarray, higher = more signal.
Test [17] can be described thus: probe aShh binding to arrayed compounds – biochemical, biotinylated probe, 635/667 nm fluorescence, primary screen (AID 1114).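 Also: probe is biotin-labelled aShh protein from a stem cell growth factor screen; measures binding of labelled protein to compounds printed on the slide; score merges feature fluorescence at 667 nm with signal-to-noise.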 The conditions noted are these: small-molecule microarray, higher = more signal.
Test [18] is described as follows: probe aNog binding to arrayed compounds – biochemical, biotinylated probe, 635/667 nm fluorescence, primary screen (AID 1115).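 Also: probe is biotinylated aNog protein used at 0.15 µg/mL for 1 h at 4 C; z-score combines 667 nm fluorescence of each spot with its signal to noise.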 The conditions noted are these: small-molecule microarray, higher = more signal.
For test [19], the target named is Torsin-1A-interacting protein 1 (Homo sapiens) (UniProt Q5JTV8). The experiment in a line: compound microarray binding of lysate hLAP1 – cell lysate, small-molecule microarray, COS7 lysate, 635/667 nm fluorescence, primary screen (AID 1116). The conditions noted are these: 635 nm fluorescence, higher = more signal.
Test [20] concerns the target Alpha-bungarotoxin (Bungarus multicinctus) (UniProt P60615). The experiment in a line: compounds binding labelled alpha-BTX control protein – biochemical, small-molecule microarray, Alexa647 label, 635/667 nm fluorescence, artefact control for SMM control protein annotation, profiling panel (AID 1117). The conditions noted are these: alpha-BTX-A647 binding fluorescence, higher = more signal.

Activity calls are given as the source filed them.

Chain of Alpha-bungarotoxin (Bungarus multicinctus) (P60615 whole entry, looked up): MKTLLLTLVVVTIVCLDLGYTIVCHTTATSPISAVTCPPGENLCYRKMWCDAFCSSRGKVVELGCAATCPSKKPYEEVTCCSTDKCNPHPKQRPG
Chain of Dickkopf-related protein 1 (Homo sapiens) (O94907 whole entry, looked up): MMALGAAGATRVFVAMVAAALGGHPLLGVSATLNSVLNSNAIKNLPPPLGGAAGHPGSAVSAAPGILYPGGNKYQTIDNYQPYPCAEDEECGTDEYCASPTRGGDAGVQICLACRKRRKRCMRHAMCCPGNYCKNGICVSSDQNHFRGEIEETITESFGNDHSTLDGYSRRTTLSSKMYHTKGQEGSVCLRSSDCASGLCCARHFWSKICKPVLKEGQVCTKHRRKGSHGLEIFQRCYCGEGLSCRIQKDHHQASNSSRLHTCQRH
Chain of Epidermal growth factor receptor (Homo sapiens) (P00533 whole entry, looked up): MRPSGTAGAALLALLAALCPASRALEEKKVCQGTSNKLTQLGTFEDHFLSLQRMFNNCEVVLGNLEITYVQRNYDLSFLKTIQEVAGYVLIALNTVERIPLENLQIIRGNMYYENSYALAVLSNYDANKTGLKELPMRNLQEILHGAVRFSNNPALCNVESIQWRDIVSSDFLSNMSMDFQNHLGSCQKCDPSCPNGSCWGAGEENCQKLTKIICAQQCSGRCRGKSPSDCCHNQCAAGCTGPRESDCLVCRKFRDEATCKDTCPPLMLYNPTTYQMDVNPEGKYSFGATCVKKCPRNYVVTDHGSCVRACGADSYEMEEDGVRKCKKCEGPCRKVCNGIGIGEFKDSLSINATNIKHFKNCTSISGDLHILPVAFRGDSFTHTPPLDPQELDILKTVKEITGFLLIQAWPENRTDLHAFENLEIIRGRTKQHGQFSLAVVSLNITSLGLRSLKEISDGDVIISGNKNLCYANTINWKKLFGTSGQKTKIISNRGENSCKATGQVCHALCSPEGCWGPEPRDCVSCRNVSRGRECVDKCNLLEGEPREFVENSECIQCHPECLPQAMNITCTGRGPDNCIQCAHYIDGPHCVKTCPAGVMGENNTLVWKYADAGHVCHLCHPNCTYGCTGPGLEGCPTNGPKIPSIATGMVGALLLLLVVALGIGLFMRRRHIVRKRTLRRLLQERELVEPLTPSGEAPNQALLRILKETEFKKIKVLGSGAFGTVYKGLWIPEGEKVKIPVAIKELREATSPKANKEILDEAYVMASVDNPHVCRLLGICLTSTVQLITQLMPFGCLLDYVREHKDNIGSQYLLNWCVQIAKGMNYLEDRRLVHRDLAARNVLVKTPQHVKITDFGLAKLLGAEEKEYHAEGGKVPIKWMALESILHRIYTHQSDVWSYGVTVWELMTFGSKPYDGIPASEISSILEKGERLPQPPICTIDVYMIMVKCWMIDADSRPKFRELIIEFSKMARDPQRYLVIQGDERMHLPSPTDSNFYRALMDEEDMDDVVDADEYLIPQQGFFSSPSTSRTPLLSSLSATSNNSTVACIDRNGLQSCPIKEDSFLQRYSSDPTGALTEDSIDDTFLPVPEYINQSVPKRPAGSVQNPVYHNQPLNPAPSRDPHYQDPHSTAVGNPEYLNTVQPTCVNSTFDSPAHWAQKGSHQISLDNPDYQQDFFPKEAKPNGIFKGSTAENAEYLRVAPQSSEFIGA
Chain of Left-right determination factor 2 (Homo sapiens) (O00292 whole entry, looked up): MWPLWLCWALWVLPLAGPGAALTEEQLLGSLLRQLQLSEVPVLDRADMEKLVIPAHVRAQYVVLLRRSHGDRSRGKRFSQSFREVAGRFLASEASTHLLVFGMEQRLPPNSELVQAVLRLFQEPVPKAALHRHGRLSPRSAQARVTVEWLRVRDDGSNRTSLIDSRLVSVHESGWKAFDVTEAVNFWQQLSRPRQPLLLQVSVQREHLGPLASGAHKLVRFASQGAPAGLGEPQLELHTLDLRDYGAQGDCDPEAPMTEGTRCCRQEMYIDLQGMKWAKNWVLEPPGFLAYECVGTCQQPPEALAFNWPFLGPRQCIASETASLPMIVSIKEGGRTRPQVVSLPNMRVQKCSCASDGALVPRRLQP
Chain of Torsin-1A-interacting protein 1 (Homo sapiens) (Q5JTV8 whole entry, looked up): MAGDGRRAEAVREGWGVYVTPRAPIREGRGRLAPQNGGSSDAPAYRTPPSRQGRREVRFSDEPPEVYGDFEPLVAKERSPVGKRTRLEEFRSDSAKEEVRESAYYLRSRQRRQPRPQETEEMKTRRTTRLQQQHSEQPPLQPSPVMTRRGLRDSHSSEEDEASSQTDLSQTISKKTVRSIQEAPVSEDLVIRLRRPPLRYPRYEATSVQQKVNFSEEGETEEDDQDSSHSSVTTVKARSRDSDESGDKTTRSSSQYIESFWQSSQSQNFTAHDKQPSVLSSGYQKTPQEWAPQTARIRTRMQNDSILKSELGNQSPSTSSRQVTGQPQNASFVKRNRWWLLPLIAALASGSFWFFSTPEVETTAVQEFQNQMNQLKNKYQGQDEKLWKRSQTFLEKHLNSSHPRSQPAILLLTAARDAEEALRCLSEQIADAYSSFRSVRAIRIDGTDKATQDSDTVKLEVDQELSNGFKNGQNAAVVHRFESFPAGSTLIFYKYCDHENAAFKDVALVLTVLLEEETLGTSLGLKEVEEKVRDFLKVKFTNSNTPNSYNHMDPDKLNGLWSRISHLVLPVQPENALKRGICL
Chain of Fibroblast growth factor 10 (Homo sapiens) (O15520 whole entry, looked up): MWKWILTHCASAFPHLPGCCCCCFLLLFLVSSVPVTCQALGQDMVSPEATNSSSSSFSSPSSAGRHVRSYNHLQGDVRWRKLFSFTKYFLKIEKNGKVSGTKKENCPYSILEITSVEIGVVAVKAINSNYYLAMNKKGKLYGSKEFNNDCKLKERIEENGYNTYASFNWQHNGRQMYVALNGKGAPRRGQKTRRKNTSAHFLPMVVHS
Chain of Follistatin-related protein 3 (Homo sapiens) (O95633 whole entry, looked up): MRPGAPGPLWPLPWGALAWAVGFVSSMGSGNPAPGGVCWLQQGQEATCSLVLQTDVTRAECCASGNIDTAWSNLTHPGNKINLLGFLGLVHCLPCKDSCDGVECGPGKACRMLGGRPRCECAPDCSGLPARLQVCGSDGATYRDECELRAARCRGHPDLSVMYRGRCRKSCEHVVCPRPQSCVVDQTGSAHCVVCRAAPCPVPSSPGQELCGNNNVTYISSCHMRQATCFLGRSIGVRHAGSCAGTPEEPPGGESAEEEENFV

As to `C=CCC(OC(C)=O)[C@@H]1[C@@H](N(Cc2ccc(-c3cccc(C(F)(F)F)c3)o2)C(=O)c2ccc(-c3ccccc3)cc2)c2cc(OCCCO)ccc2N1C(=O)c1ccc(-c2ccccc2)cc1` (stereo not given in full), the composite z-score is -0.285 in test [1]; 0.31 in test [2]; 0.543 in [3]; 0.269 in [5]; -0.754 in test [6]; -0.327 in test [7]. Further, the composite z-score in test [8] was 0.104; in [9], -0.0545; in [10], 1.32; in test [11], -0.165; in [13], -0.15; in [14], -0.104. For the same compound, the composite z-score in test [15] was 1.35; in test [16], 0.0214; in test [17], 0.275; in test [18], 0.26; in test [19], -0.228; in [20], 0.288. Moreover, the figures for the z-score in test [4] and in test [12] were 0.196 (inactive) and -0.614, respectively.

For the compound `CCOC(=O)C[C@H]1[C@H](OC(=O)c2cc3ccccc3oc2=O)[C@@H](NC(=O)C2CCCCC2)c2cc(OCCCO)ccc2N1C(=O)c1ccccc1`, the composite z-score is 0.784 in test [1]; -0.23 in test [2]; -0.377 in test [3]; 0.995 in test [5]; 0.692 in [6]; 0.593 in [7]. Moreover, the composite z-score in test [8] is 0.708; in [9] it was 0.5; in [10], 0.707; in test [11] it was 0.992; in test [13], 0.493; in test [14] it was -0.105. Also, the composite z-score in test [15] is -0.236; in test [16], -0.0405; in test [17], -0.138; in [18], -0.266; in test [19] it was 0.294; in [20], -0.0403. For the same compound, the z-score in test [4] is -1.45 (inactive); in test [12] it was -0.947.

`CC(C)C[C@@H]1NC(=O)[C@@H]2C[C@H](C(=O)NCCCCCN)[C@H](c3cccc(OCCO)c3)N2C1=O`: the composite z-score is 1.44 in test [1]; -0.0704 in test [2]; 0.527 in [3]; 0.272 in test [5]; 0.685 in test [6]; -0.26 in [7]. Moreover, the composite z-score in [8] is 0.627; in test [9], 0.387; in test [10] it was 0.842; in test [11] it was 0.828; in test [13], 0.197; in test [14], 1.36. Also, the composite z-score in test [15] was 0.615; in [16], -0.0896; in [17] it was -0.153; in test [18] it was -0.282; in test [19], 1.36; in test [20], 0.417. For the same compound, the results for the z-score in test [4] and in [12] were -1.08 (inactive) and -0.352, respectively.

As to `O=C1C2C=CC(C(O)c3ccc(F)cc3)N(Nc3ccccc3F)C2C(=O)N1c1ccccc1` (stereo not given), the composite z-score is 1.47 in [1]; 0.131 in test [2]; 0.996 in [3]; 0.678 in test [5]; -0.412 in test [6]; -0.609 in test [7]. The composite z-score in [8] was 0.396; in test [9] it was -0.868; in test [10], 0.503; in [11], 1.18; in test [13], -0.952; in [14], 1.23. Besides, the composite z-score in [15] is 0.367; in [16], -0.001; in [17], -0.0441; in test [18], 1.34; in test [19], 0.694; in [20] it was 0.394. Further, the z-score is 1.34 (inactive) in test [4] and 0.912 in test [12].

Regarding `[N-]=[N+]=NCc1ccccc1[C@@H]1OC(c2ccc(OCCCO)cc2)=N[C@]1(CCS(=O)(=O)c1ccccc1)C(=O)NCc1ccccc1`, the composite z-score in test [1] was 1.54; in test [2], 1.14; in test [3], 0.993; in [5] it was 1.25; in test [6], 1.26; in test [7], 0.274. The composite z-score in test [8] stood at 0.869; in [9], 0.494; in test [10] it was 1.07; in [11] it was 0.512; in [13], 0.526; in test [14], 1.02. Besides, the composite z-score in [15] came out at 0.222; in [16] it was 0.301; in test [17], 0.487; in test [18], 2.12; in test [19], 0.142; in [20], 2.18. For the same compound, the z-score is -0.392 (inactive) in test [4] and -1.78 in test [12].

With `CC(=O)NCCCC[C@@H]1NC(=O)[C@@H]2C[C@H](C(=O)NCCCCN(C)C)[C@H](c3cccc(OCCO)c3)N2C1=O`, the composite z-score in [1] is 1.4; in test [2] it was -0.0978; in test [3] it was 0.529; in test [5] it was 0.556; in [6], 0.117; in test [7], -0.12. The composite z-score in test [8] is 0.227; in test [9] it was 0.0332; in test [10], -0.609; in [11] it was -0.426; in test [13], -0.419; in test [14], 0.017. Besides, the composite z-score in [15] is 0.0573; in test [16] it was -0.0944; in [17], 0.0048; in test [18], -0.0474; in test [19], -1.4; in test [20], 0.473. The z-score in test [4] is 0.805 (inactive); in [12], 0.471.
